Measured values taken from PubChem BioAssay (Tox21).
“And” between values parts separate entries of the source, which are not always exact repeats. Identical values can stand only once. Records with an inconclusive call do not appear. More than one record can exist for a structure, and the calls need not agree. The source made the active and inactive calls. Calls come from the whole dose curve; as a rule, active = well fitted inhibition curve with a large enough effect in the repeat runs; inconclusive = weak or mixed curves; inactive = no such curve, though single readings can be large or run the other way.

target: Cytochrome P450 2C19 (Homo sapiens) (UniProt P33261); assay: Cytochrome P450 Family 2 Subfamily C Member 19 (CYP2C19) small molecule antagonists: luciferase reporter qHTS assay (AID 1671197); conditions: P450-Glo CYP2C19 enzyme, luciferin luminescence, 1 h; series mostly up to 115 µM; activity change, negative = inhibition: at the top concentration; note: nearly all actives have a fitted effect of over 65% in size
Description: National Center for Advancing Translational Sciences [NCATS]
U.S. Environmental Protection Agency [EPA]
National Institutes of Environmental Health Sciences [NIEHS]
National Toxicology Program [NTP]
U.S. Food and Drug Administration [FDA]
Cytochrome P450 (CYP) enzymes are membrane-bound hemeproteins that play a key role in metabolism of drugs and xenobiotics. Evaluation of the effect of chemicals on CYP isozymes is useful to minimize the adverse drug reactions and toxicities in drug development process. Tox21 chemicals were tested for their effect on CYP enzyme activities by using P450-Glo (TM) screening systems (Promega Corporation, Madison, WI). These systems provide a luminescent method containing proluciferin substrates and are converted to luciferin products by CYP isozymes. The luciferin products formed are detected with a luciferin detection reagent, and the amount of light produced is proportional to CYP activity. P450-Glo (TM) CYP2C19 screening system (Catalog. No. V9880) was used to detect the compounds that interfere in CYP2C19 activity. The positive control compound used for CYP2C19 assay is ketoconazole (Sigma-Aldrich, St. Louis, MO).
Tox21 Assay Protocol Summary:
Two ul of enzyme-substrate mix was dispensed into medium binding white/solid 1536-well plates (Greiner Bio-One North America Inc., Monroe, NC) using a BioRaptr Flying Reagent Dispenser (FRD, Beckman Coulter, Brea, CA). Compounds dissolved in DMSO and positive control (ketoconazole) were transferred to the assay plates at 23 nl using a Pintool station (Wako, San Diego, CA). The assay plates were incubated at room temperature for 10 min. Then 2 ul of NADPH regeneration solution was added to each well of the assay plates using an FRD and incubated at 37C for 1 h. The reaction was stopped by adding 4 ul of detection reagent using an FRD and after 20 min incubation at room temperature the luminescence signal was measured using a ViewLux plate reader (Perkin Elmer, Shelton, CT). Data were expressed as relative luminescence units.
% is set by controls: 0 for no effect and ±100 for the full control effect; potency is the fitted concentration of half-maximal effect.

Sequence of Cytochrome P450 2C19 (Homo sapiens) (P33261 whole entry, looked up): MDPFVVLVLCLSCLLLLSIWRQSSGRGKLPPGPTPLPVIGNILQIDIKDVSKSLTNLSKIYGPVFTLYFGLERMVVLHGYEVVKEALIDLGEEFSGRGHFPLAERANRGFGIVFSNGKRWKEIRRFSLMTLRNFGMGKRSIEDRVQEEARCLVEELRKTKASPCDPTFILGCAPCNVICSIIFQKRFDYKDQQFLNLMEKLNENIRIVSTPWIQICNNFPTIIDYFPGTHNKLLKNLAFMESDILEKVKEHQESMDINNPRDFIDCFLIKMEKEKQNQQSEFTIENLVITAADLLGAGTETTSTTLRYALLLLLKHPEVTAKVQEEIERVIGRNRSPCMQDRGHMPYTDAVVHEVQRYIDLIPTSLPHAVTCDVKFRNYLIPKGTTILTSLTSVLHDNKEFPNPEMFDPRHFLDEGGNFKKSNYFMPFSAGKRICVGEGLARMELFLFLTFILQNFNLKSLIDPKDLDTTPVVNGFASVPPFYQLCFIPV

SMILES	Potency	activity change, negative = inhibition
c1ccc2c(c1)sc1ccccc12	39.9 µM (active) and inactive	
CCCCC(CC)COC(=O)c1c(Br)c(Br)c(Br)c(Br)c1C(=O)OCC(CC)CCCC (stereo not given)		-14.9% [at 52.9 µM] (inactive)
O=C(CCl)CCl		3.25% (inactive)
CCCCNC(=O)OCC#CI	2.81 µM (active) and 2.52 µM (active)	
C[N+](C)(C)CC1CO1 (stereo not given)		-3.48% (inactive)
CCNC(=O)NC(=O)/C(C#N)=N/OC		-22.4% (inactive)
COC(=O)Cc1ccccc1		21.5% (inactive)
CCOC(=O)c1cn2nc(OP(=S)(OCC)OCC)cc2nc1C	2.52 µM (active)	
O=C1CC[C@@]2(O)[C@H]3Cc4ccc(O)c5c4[C@@]2(CCN3CC2CC2)[C@H]1O5		-24.1% [at 52.9 µM] (inactive)
ClCc1ccccc1Cl		-12% (inactive)
C=CCOC(=O)C(C)(C)OC(=O)c1cc(-n2c(=O)cc(C(F)(F)F)n(C)c2=O)ccc1Cl	49.3 µM (active)	
COC1CC(=C(c2cccs2)c2cccs2)C[N+](C)(C)C1 (stereo not given)		-15.9% [at 52.9 µM] (inactive)
CN(C1CCCCC1)C1CCCCC1		-27.6% (inactive)
C[C@H]1O[C@H](OC2[C@@H](O)[C@@H](O)C(O)[C@H](O)[C@H]2O)[C@@H](N)C[C@@H]1N=C(N)C(=O)O (stereo not given in full)		-7.64% (inactive)
CCCBr		15.8% (inactive)
Nc1cccc2ccccc12	16 µM (active) and 20 µM (active)	
NC(=S)c1c(Cl)cccc1Cl		-6.29% (inactive)
OCCSSCCO	56.4 µM (active)	
CCSCc1ccccc1OC(=O)NC		10.2% (inactive)
C=CC(=O)NC(C)(C)CC(C)=O		-4.77% (inactive)

SMILES	Potency	activity change, negative = inhibition
C=C(Cl)Cl	75.6 µM (active)	
C#CC(O)(C=CCl)CC (stereo not given)		1.97% [at 52.9 µM] (inactive)
C=CCOCC1CO1 (stereo not given)		-22.5% (inactive)
Clc1ccccc1		-6.29% (inactive)
CCC(C)(C)c1ccc(O)c(C(C)(C)CC)c1	4.97 µM (active) and 1.78 µM (active)	
COc1ccc(C(=O)c2c(C)n(CCN3CCOCC3)c3ccccc23)cc1	34.7 µM (active)	
O=P(OCC(Br)CBr)(OCC(Br)CBr)OCC(Br)CBr (stereo not given)	3.6 µM (active) and 4.25 µM (active)	
CC(Oc1cc(Cl)c(Cl)cc1Cl)C(=O)O (stereo not given)		16.7% (inactive)
N#CC(C#N)=C(C#N)C#N	58.9 µM (active)	
CCN(C(C)=O)c1cccc(-c2ccnc3c(C#N)cnn23)c1	27.5 µM (active)	
CCCSP(=S)(OCC)Oc1ccc(SC)cc1 (stereo not given)	0.399 µM (active)	
CCOP(=S)(OCC)Oc1ccc(S(C)=O)cc1 (stereo not given)	0.113 µM (active)	
CCCN(CCC)c1c([N+](=O)[O-])cc(C(C)C)cc1[N+](=O)[O-]	8.75 µM (active) and 5.03 µM (active)	
CC(C)CCCCCCCOC(=O)c1ccccc1C(=O)OCCCCCCCC(C)C		13.3% (inactive)
FC(F)OC(F)(F)C(F)Cl (stereo not given)		-26% (inactive)
CC(C)(C)NCC(O)c1cc(Cl)c(N)c(C(F)(F)F)c1 (stereo not given)		15.3% [at 52.9 µM] (inactive)
O=C1NC(=O)C(=O)C(=O)N1		11% (inactive)
CCOc1cccc(C2(N3CCN(c4ccccc4)CC3)CCC(C)CC2)c1 (stereo not given)		-19.1% (inactive)
CC(Cc1ccccc1)NCc1ccccc1Cl (stereo not given)	1.38 µM (active)	
CC(C)(C)NCC(O)c1ccccc1Cl (stereo not given)		-15% [at 52.9 µM] (inactive)
